Results: the supplement of paper PMC6331611
± gives the standard deviation of the averaged measurements. In all, about 1,600 compounds were measured (“normalized intracellular growth (luminescence, IQM-normalized) in RAW264.7 macrophages”: median about 1, lowest 2% from about 0.43 on). This is one part of a sample in which the lowest values are shown more often than they occur.

Test system: Salmonella enterica serovar Typhimurium SL1344
Experiment: normalized intracellular growth (luminescence, IQM-normalized) in RAW264.7 macrophages (fraction of plate interquartile mean); higher = more bacterial growth (less inhibition)
Details: 10 µM

Structure (SMILES)	normalized intracellular growth (time point: T3 (3 h))	normalized intracellular growth (time point: Tfinal (~6 h))
OC[C@@H](O)[C@H]1O[C@@H]2O[C@H](C(Cl)(Cl)Cl)O[C@@H]2[C@H]1O	1.01 ± 0.039	1.07 ± 0.077
CCn1cc(C(=O)O)c(=O)c2cc3c(cc21)OCO3	0.923 ± 0.032	0.192 ± 0.011
C=C/C=C\CC1=C(C)[C@@H](OC(=O)[C@@H]2[C@@H](/C=C(\C)C(=O)OC)C2(C)C)CC1=O.C=C/C=C\CC1=C(C)[C@@H](OC(=O)[C@@H]2[C@@H](C=C(C)C)C2(C)C)CC1=O	1.01 ± 0.014	0.938 ± 0.13
N=C1NC(=O)N2CC12 (stereo not given)	1.051 ± 0.0073	0.853 ± 0.12
CC[C@H]1[C@@H]2C[C@H]3[C@@H]4N(C)c5ccccc5[C@]45C[C@@H]([C@@H]2[C@H]5O)N3[C@@H]1O	1.07 ± 0.066	0.799 ± 0.035
Oc1ccc(Cl)cc1Cc1cc(Cl)ccc1O	1.03 ± 0.02	0.859 ± 0.13
Oc1cc(Cl)ccc1Oc1ccc(Cl)cc1Cl	0.343 ± 0.083	0.256 ± 0.12
CN1C[C@H](C(=O)N[C@]2(C)O[C@@]3(O)[C@@H]4CCCN4C(=O)[C@H](Cc4ccccc4)N3C2=O)C=C2c3cccc4[nH]cc(c34)C[C@H]21	1.03 ± 0.02	0.769 ± 0.38
CCN1C[C@]2(COC)[C@H](O)C[C@H](OC)[C@@]34[C@@H]5C[C@@]6(O)[C@H](OC(=O)c7ccccc7)[C@@H]5[C@@](OC(C)=O)([C@@H]([C@H](OC)[C@H]23)[C@@H]14)[C@@H](O)[C@@H]6OC	0.971 ± 0.025	0.837 ± 0.045
CC[C@@H](c1cccc(O)c1)[C@@H](C)CN(C)C	1.09 ± 0.081	0.708 ± 0.38
Oc1ccc(Cl)cc1	1.02 ± 0.017	1.13 ± 0.023
C#CC(C)(O)CC (stereo not given)	0.971 ± 0.038	0.758 ± 0.24
CC(=O)[O][Hg][c]1ccccc1	0.575 ± 0.093	0.336 ± 0.15
CCCCOC(=O)c1ccccc1C(=O)OCCCC	1.029 ± 0.01	1.11 ± 0.15
CC(O)CN1CCN(CC(=O)[O-])CCN(CC(=O)[O-])CCN(CC(=O)[O-])CC1.[Gd+3] (stereo not given)	0.946 ± 0.083	1.23 ± 0.098
CC([C@H](O)c1ccccc1)N(C)C (stereo not given in full)	0.977 ± 0.096	1.08 ± 0.12
CC[C@@H](C(=O)[C@@H](C)[C@@H](O)[C@H](C)[C@@H]1O[C@@H]([C@@H](CC)C(=O)O)CC[C@@H]1C)[C@H]1O[C@]2(C=C[C@@H](O)[C@]3(CC[C@@](C)([C@H]4CC[C@](O)(CC)[C@H](C)O4)O3)O2)[C@H](C)C[C@@H]1C	1.06 ± 0.083	0.73 ± 0.13
O=[N+]([O-])OCC(CO[N+](=O)[O-])O[N+](=O)[O-]	1.01 ± 0.044	0.68 ± 0.22
C[CH2][Hg][S]c1ccccc1C(=O)[O-].[Na+]	0.4 ± 0.083	0.819 ± 0.26
O=C([O-])Cc1ccccc1.[Na+]	1.15 ± 0.043	0.699 ± 0.11
